VACV mCherry inh – inhibitors of vaccinia virus infection (mCherry reporter signal); Vaccinia virus mCherry reporter infection, fluorescence; Potency, µM (top dose mostly 36.5 µM), most hits filed as inhibitors; 310,000 compounds, 0.63% hits; AID 720579; calls by dose curve; tested in A549 cells; note: nearly all actives have a fitted effect of over 35% in size
HCMV inh – blocks human cytomegalovirus replication; activity change, negative = inhibition, % at 57.5 µM; HFF cells, HCMV-luciferase reporter, 72 h; hits give low values; 410,000 compounds, 4.5% hits; in the data active = activity change below about -60%; inconclusive = no clear call, values can overlap the other calls; inactive = above about -39%
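HFF cells seeded 16 h at 37C, treated with compounds, infected with luciferase-reporter HCMV at MOI 1 PFU/cell; luciferase read at 72 h post infection, normalized to buffer-only and Salinomycin controls.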
FMDV antiviral – blocks foot and mouth disease virus; FMDV antiviral cell-based qHTS; Potency, µM (highest dose often 57.9 µM), hits mostly inhibitors; 410,000 compounds, 1.2% hits; calls by dose curve; tested in HEK293T cells; note: read-out not given here; nearly all actives have a fitted effect of over 45% in size
VACV Venus inh – inhibitors of vaccinia virus (Venus reporter); 330,000 compounds, 0.46% hits; Vaccinia virus Venus reporter expression, fluorescence; AID 720580; Potency, µM (series often up to 36.5 µM), actives largely listed as inhibitors; calls by dose curve; tested in A549 cells; note: nearly all actives have a fitted effect of over 30% in size
MARV entry inh – inhibitors of Marburg virus binding or cell entry | Marburg virus pseudotyped entry inhibition, cell reporter | Potency, µM (doses to about 37.8 µM), most hits filed as inhibitors | 300,000 compounds, 1.8% hits | AID 540276; calls by dose curve; tested in HEK293 cells
LASV entry inh – blocks Lassa virus binding to or entry into cells; Lassa virus pseudotype entry inhibition, cell reporter; Potency, µM (highest dose often 37.9 µM), hits mostly inhibitors; 300,000 compounds, 1.2% hits; calls by dose curve; tested in HEK293 cells; note: nearly all actives have a fitted effect of over 50% in size
Of the large screens only hits and unclear results are named; the others gave an inactive call. A selection: hits, their analogues and other compounds. The true share with any hit is near 6.5%.

Cc1c(Cl)cccc1NC(=S)NCc1ccccc1	HCMV inh -78
COc1cc(CNCCc2c[nH]c3ccccc23)ccc1OCc1ccc(F)cc1	VACV mCherry inh 10µM, VACV Venus inh inconclusive, MARV entry inh inconclusive
CC1=C(C#N)C(=O)NC(=O)/C1=C\c1ccc(-c2cc(C)c(C)cc2[N+](=O)[O-])o1	FMDV antiviral inconclusive
Cc1cc(S(=O)(=O)NCc2nc(N3CCCC3)c3cc(Cl)ccc3n2)c(C)s1	none (no result: HCMV inh, MARV entry inh, LASV entry inh)
CC(C)(C)C1CCc2c(sc(NC(=O)CCC(=O)O)c2C(=O)Nc2ccccc2C(F)(F)F)C1 (stereo not given)	MARV entry inh inconclusive
CCOC(=O)[C@@H](C)c1nc2ccccc2[nH]c1=O	none (no result: VACV mCherry inh, HCMV inh, FMDV antiviral, VACV Venus inh, LASV entry inh)
COc1ccc(/C=C/C(=O)Nc2ccccc2C(=O)O)cc1	MARV entry inh 1.6µM, LASV entry inh inconclusive
Cc1cccc(NC(=O)C2CCCN(S(=O)(=O)c3c(C)[nH]c(=O)[nH]c3=O)C2)c1C (stereo not given)	none
CN1CCN(c2nc(-c3cccnc3)nc3scc(-c4ccccc4)c23)CC1	MARV entry inh inconclusive
COc1ccc(-c2csc3ncnc(Sc4nnnn4C)c23)cc1	HCMV inh -92.4, FMDV antiviral inconclusive (no result: VACV mCherry inh, VACV Venus inh, MARV entry inh, LASV entry inh)
COc1ccc2c(c1O)-c1cccc3c1C(C2)N(C)CC3 (stereo not given)	MARV entry inh 1µM (no result: VACV mCherry inh, HCMV inh, FMDV antiviral, VACV Venus inh, LASV entry inh)
c1ccc(-c2nnc(SCc3nc4ccccc4[nH]3)n2Cc2ccco2)cc1	HCMV inh -68.1 (no result: VACV mCherry inh, VACV Venus inh)
c1ccc(CCCN2CCN(CCOC(c3ccccc3)c3ccccc3)CC2)cc1	VACV mCherry inh inconclusive, HCMV inh -66, FMDV antiviral inconclusive, VACV Venus inh inconclusive, MARV entry inh 14µM, LASV entry inh 16µM
Cc1ccc(-c2cn3cccc(C)c3n2)cc1NS(=O)(=O)c1ccccc1	HCMV inh -85
Cc1nc2ccn(Cc3ccco3)c(=O)c2cc1C(=O)NCc1ccccc1F	HCMV inh -64, LASV entry inh inconclusive (no result: MARV entry inh)
COc1ccc(CN2CCN(c3ccccc3)CC2)c(C)c1C	MARV entry inh inconclusive, LASV entry inh 10µM (no result: VACV mCherry inh, VACV Venus inh)
Cc1ccccc1OCC(=O)N(Cc1ccc(N(C)C)cc1)CC1CCCO1 (stereo not given)	HCMV inh -63, LASV entry inh inconclusive
CCOc1ccc2nc(NC(=O)Nc3ccccc3)sc2c1	MARV entry inh inconclusive, LASV entry inh inconclusive
Cn1c(SCC(=O)NCc2ccco2)nnc1-c1ccc(NC(=O)c2ccccc2)cc1	none (no result: HCMV inh, FMDV antiviral, MARV entry inh, LASV entry inh)
COc1ccc(Cn2c(-c3ccc(Br)cc3)c[n+]3ccccc23)cc1	HCMV inh -97 (no result: VACV mCherry inh, VACV Venus inh, MARV entry inh, LASV entry inh)
CC(C)[N+]1(C)C2CCC1CC(OC(=O)C(CO)c1ccccc1)C2 (stereo not given)	VACV Venus inh inconclusive (no result: HCMV inh, MARV entry inh, LASV entry inh)
O=S(=O)(NCc1nnc2n1CCN(Cc1ccccc1Cl)CC2)c1ccccc1	none (no result: HCMV inh, MARV entry inh, LASV entry inh)
Cc1cccc(C#Cc2ccccc2)n1	HCMV inh -64.8, MARV entry inh inconclusive, LASV entry inh inconclusive
CCOCCCNC(=O)C(c1ccc(C)cc1)N(Cc1ccc2c(c1)OCO2)C(=O)c1ccccc1O (stereo not given)	MARV entry inh inconclusive
CCOC(=O)C(C)CC(C)C(=O)N1CCOCCOCCN(C(=O)C(C)CC(C)C(=O)OCC)CCOCC1 (stereo not given)	none (no result: VACV mCherry inh, VACV Venus inh)
Cc1cc(=O)oc2cc(OCC3CC(c4ccc(Cl)cc4)=NO3)ccc12 (stereo not given)	none (no result: VACV mCherry inh, VACV Venus inh)
CN(C(=O)CSc1nc2ccccc2o1)C1CCS(=O)(=O)C1 (stereo not given)	none
CSc1ccc(CN(C)C(C)C(=O)NCC2CCCCC2)cc1 (stereo not given)	MARV entry inh 11µM
N#CC(C#N)=C1c2cc(S(N)(=O)=O)ccc2-c2ccc(S(N)(=O)=O)cc21	FMDV antiviral 25.1µM (no result: VACV mCherry inh, VACV Venus inh, MARV entry inh, LASV entry inh)
O=C(NCc1nnc(SCc2ccccc2)n1-c1ccc(F)cc1)C12CC3CC(CC(C3)C1)C2	FMDV antiviral 25µM, VACV Venus inh inconclusive, MARV entry inh inconclusive
N#Cc1c(NC(=O)c2ccccc2Cl)n(Cc2ccccc2)c2nc3ccccc3nc12	HCMV inh -70, LASV entry inh inconclusive
C[C@@H](CCc1ccc(O)cc1)NCCc1ccc(O)c(O)c1	MARV entry inh inconclusive (no result: VACV mCherry inh, HCMV inh, VACV Venus inh, LASV entry inh)
O=c1c2sc3ccccc3c2n(Cc2ccc(F)cc2)c(=O)n1Cc1ccccc1	none
